Test results reported in PubChem BioAssay AID1159580 (chemical genetic matrix, 2015).
In all, about 5,500 compounds went through this assay and about 2,000 (36%) were called active. About 18% were inconclusive and are not listed. No stated cut-off is given here; in the data, active means normalized growth mostly below about 0.91 (no sharp cut-off); inconclusive means no clear call, values can overlap the other calls; inactive means mostly above about 0.92. The list shows a part of the results.

Experiment: chemical genetic growth profiling, strain panel (AID 1159580);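 further: tested at 20 µM; growth read once vehicle control cultures reached saturation at 30 °C; 1 = growth at the plate median or of vehicle wells; lower values mean less growth of the strain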
Details: S. cerevisiae deletion strains, growth OD

Measured: normalized growth

CC(=O)N1CCN(c2ccc(OC[C@H]3CO[C@](Cn4ccnc4)(c4ccc(Cl)cc4Cl)O3)cc2)CC1
active: locus YAL013W, strain DEP1, active compounds read low 0.0911 | locus YAL040C, strain CLN3, active compounds read low 0.208 | locus YCL061C, strain MRC1 (second series), active compounds read low 0.0612 | locus YDR363W, strain ESC2, active compounds read low 0.103 | locus YER002W, strain NOP16, active compounds read low 0.137 | locus YGR078C, strain PAC10, active compounds read low 0.139 | locus YGR229C, strain SMI1, active compounds read low 0.0746 | locus YJR075W, strain HOC1, active compounds read low 0.0931 | locus YMR263W, strain SAP30, active compounds read low 0.588 | locus YNL128W, strain TEP1, active compounds read low 0.16 | locus YNL153C, strain GIM3, active compounds read low 0.14 | locus YNL175C, strain NOP13, active compounds read low 0.133 | locus YNL197C, strain WHI3, active compounds read low 0.147 | locus YNL224C, strain SQS1, active compounds read low 0.18 | locus YNL322C, strain KRE1, active compounds read low 0.0931 | locus YOR083W, strain WHI5 (second series), active compounds read low 0.175 | locus YPL055C, strain LGE1, active compounds read low 0.104
